Screen size: about 330,000 compounds; about 7,700 (2.3%) were called active. Not shown: some 26% with an inconclusive outcome. Many of the other results were omitted from the sample, so actives are more common in it than they were. Values without a mark were called inactive. The call rests on the fitted dose curve; in most records, active means well fitted inhibition curve with a large enough effect; inconclusive means small, poorly fitted or top-dose-only effect, or effect the other way; inactive means flat fitted curve, though single readings scatter.
Assay: qHTS screen for small molecules that inhibit ELG1-dependent DNA repair in human embryonic kidney (HEK293T) cells expressing luciferase-tagged ELG1; further: nearly all actives have a fitted effect of over 55% in size
Settings: HEK293T ELG1-luciferase reporter, luminescence, 16 h, DNA damage induced by 5-fluorouridine; series mostly up to 46.1 µM; activity change, negative = inhibition: at the top concentration
In short: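 Overnight (16 hr) co-exposure of 2,000 cells/well to 5-fluorouridine and compound at 37 °C preceded detection. Luciferase was quantified via ONE-Glo luminescence; loss of signal denotes inhibition.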
On the % scale 0 is the no-effect control and ±100 the full control effect; potency means the concentration at half of the fitted maximal effect.

SMILES	activity change, negative = inhibition	Potency
Cc1ccccc1Nc1nnc(C)c(=O)[nH]1	1.45%	
CC(=O)c1cccc(OCC(=O)OCC(=O)Nc2cc(S(=O)(=O)N3CCCCC3)ccc2C)c1	1.04%	
COc1cc(OC)cc(C(=O)NC2CCN(C(=O)N3c4ccccc4Sc4ccccc43)CC2)c1		13 µM (active)
CC1(C)Oc2ccc3ccc(=O)oc3c2/C(=N/O)C1=O	1.95%	
Cc1ccc(OCCC(=O)OCC(=O)N2c3ccccc3NC(=O)C2(C)C)cc1	0.622%	
Cc1ccc(NC(=O)c2cccc(S(=O)(=O)N3CCCc4ccccc43)c2)nc1		18.3 µM (active)
O=C(c1cn(-c2ccccc2)nc1-c1cccnc1)N1CCCCC1	-0.348%	
Cn1c(-c2sccc2OCc2cccc(C(F)(F)F)c2)n[nH]c1=S		23.1 µM (active)
COCCn1cnnc1SCC(=O)Nc1cccc(S(=O)(=O)N2CCCCC2)c1	4.22%	
O=C(Nc1ccc(N2CCN(C(=O)c3ccccc3)CC2)c(Cl)c1)c1cccnc1		8.2 µM (active)
CN(C)S(=O)(=O)c1cc(NC(=O)CN2C(=O)NC3(CCCc4ccccc43)C2=O)ccc1Cl (stereo not given)		25.9 µM (active)
COCC(C)n1c(SCC(=O)NC2CCCCC2C)nc2ccccc2c1=O (stereo not given)	-8.42%	
COc1ccc(N(Cc2ccc(N(C)C)cc2)C(=O)c2ccc(S(C)(=O)=O)cc2)cc1	8.66%	
COc1ccc(C(=O)NC2CCN(C(=S)NCCc3ccccc3)CC2)cc1	-4.86%	
Cc1ccc(NC(=O)C2CCN(S(=O)(=O)c3ccc4c(c3)NC(=O)CO4)CC2)cc1C	-9.24%	
O=C(CNC(=O)c1ccccc1Br)NCCSc1ccc(Br)cc1	-19.1%	
Nc1nnc(SCC(=O)Nc2ccc3nc(SCC(=O)Nc4ccccc4)sc3c2)s1		1.84 µM (active)
O=C(CN(CC1CCCO1)C(=O)CNS(=O)(=O)c1ccc(Cl)cc1)NCc1ccccc1 (stereo not given)	-10.4%	
COc1ccc(NC(=O)N2CCCC(c3nc(-c4ccc(F)cc4)no3)C2)cc1 (stereo not given)	-4.71%	
Nc1cc(N)nc(SCC(=O)Nc2cccc(S(=O)(=O)N3CCCCC3)c2)n1	-0.272%	
C=CC[C@@H](CC(=O)N[C@H](CO)Cc1ccccc1)C(=O)N[C@@H](COC(=O)[C@@H](CC=C)Cc1ccc(F)cc1)Cc1c[nH]c2ccccc12	-11.3%	
O=C(COc1ccc(S(=O)(=O)Nc2cccc(C(F)(F)F)c2)cc1)N1CCOCC1	-4.33%	
Cc1ccccc1C(=O)N1CCC(C(=O)Nc2ccc(S(=O)(=O)N(C)C(C)C)cc2)CC1		16.4 µM (active)
Cn1c(SCC(=O)N2CCCc3ccccc32)nc2ccccc2c1=O		16.4 µM (active)

SMILES	activity change, negative = inhibition	Potency
O=C(c1c(Cl)cccc1Cl)N1CCN(c2cccc3[nH]ccc23)CC1		18.3 µM (active)
COc1cccc(CNc2ncc(-c3ccccc3)n2C)c1	-18.4%	
COc1ccccc1CNC(=O)COn1nnc2ccc(S(=O)(=O)N3CCOCC3)cc21	-1.32%	
COc1ccc2c(c1OC)C(=O)OC2c1c(O)nc(SC)n(-c2ccccc2)c1=O (stereo not given)	-5.33%	
CCn1cc(C(=O)NCC2COc3ccccc3O2)c2cc(OC)c(OC)cc2c1=O (stereo not given)		14.6 µM (active)
CN1CCN(S(=O)(=O)c2ccc(N3CCN(c4ccccc4O)CC3)c([N+](=O)[O-])c2)CC1	-9.8%	
C=CCn1c(SCC(=O)Nc2nc3ccccc3s2)nnc1-c1ccccc1O	-15.9%	
CSCc1nnc(NC(=O)c2ccc(S(=O)(=O)N3CCCCC3C)cc2)o1 (stereo not given)		20.6 µM (active)
Cc1ccc(NS(=O)(=O)c2ccc3c(c2)n(C)c(=O)c(=O)n3C)c(C)c1	-5.16%	
O=C(C(NS(=O)(=O)c1cccc2nsnc12)c1ccccc1)N1CCN(c2ccccc2)CC1 (stereo not given)		16.4 µM (active)
Cc1csc(SCC(=O)N(c2ccccc2)C(C)C)n1	2.12%	
COc1ccc(-n2c(SCC(=O)Nc3sc4c(c3C#N)CCCC4)nnc2-c2ccc(O)cc2)cc1		18.4 µM (active)
CCc1ccc(CN(C)C(=O)C2CCC(=O)N(Cc3cccc(OC)c3)C2)nc1 (stereo not given)	16.9%	
O=c1oc2ccc(C#CC3(O)CCCCC3)cc2cc1-n1cc(-c2ccsc2)nn1	19.7%	
COc1cc(/C=N\NC(=O)CNC(=O)c2cccc([N+](=O)[O-])c2)ccc1O	-5.46%	
O=C(CN1C(=O)c2ccccc2S1(=O)=O)N1CCc2ccccc21		20.6 µM (active)
O=C(c1ccccc1)c1ccc(C(=O)N2CCN(c3ccccc3)CC2)cc1	-3.04%	
CS(=O)(=O)c1ccc2nc(NC(=O)c3ccc(N4CCCC4=O)cc3)sc2c1	-12.2%	
CC(=O)c1c(C)[nH]c(C(=O)COC(=O)CCOc2ccc(C)cc2)c1C	12.8%	
COc1ccc(C(=O)COC(=O)CN2C(=O)C3CC=CCC3C2=O)c(OC)c1 (stereo not given)	0%	
O=C(OCc1cc(=O)n2ccsc2n1)C1(c2ccc(Cl)cc2)CC1	-0.471%	
CCOC(=O)C1=C(C)N(C[C@@H]2CC[C@@H](Cc3ccc(-c4ccccc4)cc3)O2)C(=O)NC1c1ccc([N+](=O)[O-])cc1 (stereo not given in full)	-6.54%	
CCCn1nc(C(=O)NNC(=O)CCOc2ccccc2OCC)c2ccccc2c1=O	-22.5%	
CCOc1ccc(NS(=O)(=O)c2ccc(C(=O)NCC(c3ccccc3OC)N3CCCC3)cc2)cc1 (stereo not given)	-1.12%	

SMILES	activity change, negative = inhibition	Potency
O=C(Nc1ccc(N2CCOCC2)c(Cl)c1)c1ccc(S(=O)(=O)N2CCOCC2)cc1	-11.2%	
Cc1cccc(OCC(O)Cn2c(N3CCCCC3)nc3c2c(=O)[nH]c(=O)n3C)c1 (stereo not given)	-12.2%	
COc1ccccc1NS(=O)(=O)c1ccc(C)c(C(=O)NCC(c2ccco2)N(C)C)c1 (stereo not given)	7.5%	
Cc1ccc(C)c(-c2nnc(NC(=O)CS(=O)(=O)c3ccccc3)o2)c1	-2.86%	
COc1cc(OC)nc(S(C)(=O)=O)n1	-6.22%	
NC(=O)c1ccc(Nc2ccc3nonc3c2[N+](=O)[O-])cc1	-11.4%	
Cc1cc(OCC(=O)NCC(O)c2ccccc2)c2c(C)c(C)c(=O)oc2c1 (stereo not given)	3.77%	
O=C(CSc1c2c(nc3ccc(Cl)cc13)CCCC2)NCc1ccco1	-16.2%	
CCN(CC(=O)Nc1ccc(OC)cc1)C(=O)c1ccc(Cl)c(S(=O)(=O)N2CCCC2)c1	-8.47%	
CCOC(=O)CCCCCC(=O)Nc1ccc2c(c1)CC(=O)N([C@@H](C)CO)C[C@H](C)[C@@H](CN(C)Cc1ccccc1)O2	3.52%	
O=C(O[C@@H]1[C@H](Cc2ccccc2)NS(=O)(=O)[C@H]2C[C@@H]3C=C[C@]12O3)c1ccccc1Br	4.88%	
CCC(=O)N1CCCc2ccccc21	14.5%	
CCOc1ccc(-n2c(O)c(/C=N/Nc3nc(C)cc(C)n3)c3ccccc3c2=O)cc1		14.6 µM (active)
NC(=O)c1nsc(C(=O)N(CC(=O)NCc2ccc(F)cc2)Cc2ccco2)c1N	11.5%	
CCCOP(=O)(c1ccc(N(C)C)cc1)C(O)c1cc(OC)c(OC)c(OC)c1 (stereo not given)	-8.9%	
CN(C)C(=O)CCc1ccc2c3c([nH]c2c1)[C@]1(C)[C@@H](C(=O)N2CCCCC2)C[C@H](CC(=O)NCCC2=CCCCC2)C(=O)N1CC3	1.15%	
Cc1cccn2c(=O)c3cc(C(=O)NCC4CCCO4)c(=N)n(Cc4ccc(F)cc4)c3nc12 (stereo not given)	-23.9%	
Cc1cccc(-c2oc3ccc(-c4ccc5c(c4)OCO5)cc3c2C#Cc2cncn2C)c1	19.1%	
COc1ccccc1CC(=O)NCCc1c[nH]c2ccccc12	-6%	
O=C1CC2(CC(c3ccc(Cl)cc3)=NO2)C(=O)N1c1ccccc1 (stereo not given)	-2.34%	
COC(=O)c1cnc(Nc2cc(C)ccc2OC)c2ccccc12	-1.92%	
O=C(Cc1cc(=O)[nH][nH]1)N/N=C/c1ccccc1[N+](=O)[O-]	19.7%	
COc1ccc(C2(c3ccc(OC)cc3)NC(=O)N(CC(=O)Nc3cc(C)on3)C2=O)cc1	-12.7%	
CCCCCCSc1ccc(-c2nc3ccc(Cl)cn3c2NCc2ccccc2)cc1	6.49%	

SMILES	activity change, negative = inhibition	Potency
Cc1cccc(NC(=O)c2cccc(S(=O)(=O)N3CCCC3)c2)n1	-4.45%	
COc1ccc(C(=O)NCC(=O)N/N=C/c2ccc([N+](=O)[O-])s2)cc1OC		8.2 µM (active)
CCCCN(C(=O)CSCC(=O)Nc1ccc(OC)cc1)c1c(N)n(CCC)c(=O)[nH]c1=O	-3.97%	
COc1ccc(NC(=O)COC(=O)Cn2c(C)nc3ccccc32)cc1OC	9.39%	
CCC1Nc2ncnc(N3CCN(c4ccccc4)CC3)c2N(Cc2ccc(Cl)cc2)C1=O (stereo not given)	-0.364%	
COc1ccc(C)cc1NC(=O)C(OC(=O)c1cccc(S(=O)(=O)N(C)c2ccccc2)c1)c1ccccc1 (stereo not given)	-3.11%	
O=C(CNC(=O)c1cccs1)N/N=C/c1cccc(Br)c1	5.85%	
Cc1ccc2nnn(Cc3cccc(C(C)(C)C)c3O)c2c1	-1.83%	
CCN(c1ccccc1)S(=O)(=O)c1cccc(C(=O)O)c1	0.0915%	
CCn1c(=O)c(=O)n(CC)c2cc(S(=O)(=O)N3CCc4ccccc43)ccc21	3.09%	
CCCNS(=O)(=O)c1ccc(CCC(=O)N2CCCC2)cc1	-1.71%	
Nc1nc(-c2sc3nc4c(cc3c2N)CCCC4)nc(N2CCOCC2)n1		6.51 µM (active)
CCn1c2ccc(F)cc2c2nnc(SCCN3CCOCC3)nc21	-3.22%	
COc1ccccc1CN1CCN(C(c2ccccc2)c2ccccc2)CC1	-14.1%	
CC1(c2ccccc2)NC(=O)N(CC(=O)N2CC(=O)Nc3ccccc32)C1=O (stereo not given)	24.4%	
CC(C)(C)c1ccc(NC(=O)NCc2ccco2)cc1	29.5%	
CCNC(=O)NC(=O)C(C)OC(=O)C1CCN(S(=O)(=O)c2ccccc2F)CC1 (stereo not given)	16%	
CCOc1ccccc1Nc1nnc(SCC(=O)NCC2CCCO2)s1 (stereo not given)	-7.85%	
CC(C)CN(C(=O)COC(=O)c1ccc2ccccc2c1)c1c(N)n(Cc2ccccc2)c(=O)[nH]c1=O	-18.6%	
CCCc1cc(=S)n2c([nH]c3ccccc32)c1C#N		16.4 µM (active)
C/C=C/C(=O)Nc1ccc(N2CCN(c3ccc(C(F)(F)F)cn3)CC2)nc1	-9.39%	
CSCCC(NS(=O)(=O)c1ccc(C)cc1)C(=O)NCCc1c[nH]c2ccccc12 (stereo not given)	-7.72%	
O=C(CCl)Nc1cccc(CP(=O)(c2ccccc2)c2ccccc2)c1		14.6 µM (active)

Source: PubChem BioAssay AID504467 (National Center for Advancing Translational Sciences (NCATS), 2011)
